# Assay outcomes from PubChem.
# An excerpt weighted towards active compounds, which were near 10% of everything screened.
# Luc counter: counter-screen: inhibitors of Kinase-Glo firefly luciferase | Q27757 | Kinase-Glo luciferase, ATP luminescence, 8 min | Potency, µM (top dose mostly 38.3 µM), without a hit: at the highest dose activity change, negative = inhibition, hits mostly inhibitors | 200,000 tested, 0.28% active; active = well fitted inhibition curve with a large enough effect; inconclusive = small, poorly fitted or top-dose-only effect; also: potency is read from the fitted curve at half-maximal effect; nearly all actives have a fitted effect of over 60% in size
#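 Kinase-Glo luciferase light output from ATP and luciferin was measured with 10 uM ATP, within the enzyme's linear range. Buffer: 50 mM imidazole pH 7.2, 50 mM KCl, 7 mM MgCl2, 0.01% Tween 20, 0.05% BSA; luminescence read after 8 min at ambient temperature.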
# PNC inhibitor: inhibitors of perinucleolar compartment assembly; PC3M PTB-GFP, PNC prevalence imaging, 16 h; stronger effect = lower value; activity change (PNC), negative = inhibition, % at 10 µM; 140,000 tested, 3.1% active;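 active = readout at or below -70, meaning at least 70% loss of cells showing the perinucleolar compartment, a nuclear body marking cancer cells; inconclusive = readout between -30 and a set limit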;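 also: plate controls were DMSO wells for no effect and camptothecin positive control wells for full effect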
#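 Compounds are pinned in duplicate onto adhered PC3M cells stably expressing GFP-tagged PTB and incubated 16 h at 37 C. Cells are then fixed, nuclei stained with Hoechst, and PNC-positive cells counted.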
# Lamin A splicing: changes lamin A minigene splicing in HeLa cells; HeLa LMNA splicing GFP/RFP minigene ratio, 48 h; Potency, µM (highest dose often 46.1 µM), without a hit: at the top dose ratio change, negative = inhibition, usual class: inhibitors; 200,000 tested, 0.01% active; active = well fitted inhibition curve with a large enough effect in the signal ratio, with a control signal flat, not every such curve was filed as active; inconclusive = small, poorly fitted or top-dose-only effect, or effect the other way, or a change in a side signal; the % refers to the signal ratio; also: potency is read from the fitted curve at half-maximal effect
#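 S3 HeLa cells stably expressing lamin A-EGFP splicing minigene plus DsRed2, 600 cells/well, 48 h compound exposure at 37C. Laser-scanning cytometry; analysed as GFP (500-530 nm)/RFP (575-640 nm) total intensity ratio; 0.5% DMSO vehicle.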
# ALDH1A1 inh: ALDH1A1 (human) enzyme inhibition; Purified ALDH1A1, NADH fluorescence, propionaldehyde substrate; Potency, µM (series often up to 75.3 µM), without a hit: at the top dose activity, negative = inhibition, actives largely listed as inhibitors; 220,000 tested, 7.3% active; P00352; AID 1030;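 also: potency is read from the fitted curve at half-maximal effect; plate controls were no enzyme wells and a reference inhibitor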
# Target sequence (P00352 whole entry, looked up): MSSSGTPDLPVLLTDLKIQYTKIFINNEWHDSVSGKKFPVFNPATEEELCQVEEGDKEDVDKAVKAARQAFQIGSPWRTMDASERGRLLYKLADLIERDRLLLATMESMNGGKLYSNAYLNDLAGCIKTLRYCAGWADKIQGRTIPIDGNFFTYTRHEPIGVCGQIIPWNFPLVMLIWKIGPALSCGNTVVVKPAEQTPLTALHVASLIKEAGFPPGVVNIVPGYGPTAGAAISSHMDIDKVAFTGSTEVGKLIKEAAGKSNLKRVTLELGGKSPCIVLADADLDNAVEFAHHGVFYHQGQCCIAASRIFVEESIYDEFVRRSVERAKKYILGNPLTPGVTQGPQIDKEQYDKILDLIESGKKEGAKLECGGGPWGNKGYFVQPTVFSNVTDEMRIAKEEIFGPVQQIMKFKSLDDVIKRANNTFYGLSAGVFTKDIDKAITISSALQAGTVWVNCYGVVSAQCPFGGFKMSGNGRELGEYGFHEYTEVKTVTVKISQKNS
# HPGD block: inhibitors of human 15-hydroxyprostaglandin dehydrogenase (HPGD); 150,000 tested, 4.3% active; Potency, µM, inactives show at the highest dose activity change, negative = inhibition, hits mostly inhibitors; purified HPGD, NADH fluorescence kinetic, PGE2 substrate; AID 894; P15428; also: potency is read from the fitted curve at half-maximal effect
#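 NADH formation kinetics: reaction with 30 uM PGE2 and 1 mM NAD+ (final), 20 nM enzyme, Tris-HCl pH 8 with Tween 20, after 15 min compound preincubation at room temperature. Fluorescence change, last versus first of five reads.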
# IMPase inh: cell-permeable inhibitors of inositol monophosphatase (IMPase); AID 901; CHO-M1 cells, IP1 accumulation, HTRF TR-FRET ratio; 120,000 tested, under 10 active; inhibition (IP1 accumulation), % at 46.1 µM; P97697; active = well fitted curve in the direction sought with a large enough effect in the signal ratio, not every such curve was filed as active; inconclusive = small, poorly fitted or top-dose-only effect, or a change in a side signal; inactive = no such curve, though single readings can be large or run the other way; the % refers to the signal ratio;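 also: cells stimulated with carbachol in lithium chloride buffer; plate controls were DMSO basal wells for no effect and reference inhibitor wells for full effect; higher means more IMPase inhibition seen as more IP1 and lower FRET ratio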
# Target sequence (P97697 whole entry, looked up): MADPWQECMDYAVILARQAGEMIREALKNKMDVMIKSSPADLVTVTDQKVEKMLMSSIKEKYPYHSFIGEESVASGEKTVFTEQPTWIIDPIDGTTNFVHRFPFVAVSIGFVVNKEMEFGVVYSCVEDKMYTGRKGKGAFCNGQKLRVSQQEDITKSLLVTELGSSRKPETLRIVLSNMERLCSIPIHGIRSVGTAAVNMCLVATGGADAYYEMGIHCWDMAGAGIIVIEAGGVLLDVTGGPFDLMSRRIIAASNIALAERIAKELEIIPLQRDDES
#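 CHO-M1 cells (CHO stably expressing M1 receptor), compound up to 46 uM final, stimulated with carbachol (50 uM as added) in buffer with 50mM LiCl, pH 7.4, 30 min at 37C. Cytosolic IP1 read by TR-FRET; AC50 from Hill fits.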
# * = called active by the depositor; ? = inconclusive; nt = no result shown; [ ] = another dose, or the depositor's remark. Unless noted, calls follow the shape of the dose curve; as a rule, active = well fitted inhibition curve with a large enough effect (not every such curve was filed as active); inconclusive = small, poorly fitted or top-dose-only effect, or another doubt; inactive = no such curve, though single readings can be large or run the other way. Unless noted, % is scaled to controls: 0 for no effect and ±100 for the full control effect.
SMILES,Luc counter,PNC inhibitor,Lamin A splicing,ALDH1A1 inh,HPGD block,IMPase inh
C[C@H]1CC[C@@H]2N(C1)C[C@H]1[C@@H]3C[C@H]4[C@@H](C/C(=N\O)[C@H]5C[C@@H](O)CC[C@@]54C)[C@@H]3CC[C@H]1[C@]2(C)O,0%,nt,nt,4%,-6%,nt
CC1(C)CC(=O)C(C=NCC(N)=O)=C(O)C1,-7%,4,-9%,-18%,-2%,3
CCN(Cc1ccccc1)C(=O)c1ccc(CNS(=O)(=O)c2ccc(C)cc2)cc1,3%,?,?,2µM*,?,nt
Cc1ccc(-c2nc3ccccc3c(C(=O)NCc3cccs3)c2C)cc1,-3%,-9,-3%,24µM*,-27%,4
CCN1CCCc2cc(CN(CCN3CCOCC3)C(=S)Nc3ccc(OC)c(OC)c3)ccc21,0%,nt,8%[46 µM],3.2µM*,nt,nt
COc1cc2c(cc1OC)C(COc1cccc(C(F)(F)F)c1)N(C(=O)c1ccc(S(=O)(=O)N3CCCC3)cc1)CC2 (stereo not given),nt,nt,-15%[46 µM],nt,nt,nt
CC(C)NC(=O)CSCc1c(Cl)cccc1Cl,-3%,29,22%,?,14µM*,0
Cc1oc(-c2ccc3ccccc3c2)nc1CN(C)C(C)c1ccncn1 (stereo not given),-2%,nt,nt,15µM*,nt,nt
COc1ccccc1OCC(=O)NCC1(N2CCOCC2)CCCCC1,nt,nt,0%[46 µM],nt,nt,nt
COc1ccccc1CNC(=O)CCC1N=C2c3ccccc3N=C(SCC(=O)NCCc3ccc(OC)c(OC)c3)N2C1=O (stereo not given),nt,nt,-26%[46 µM],nt,nt,nt
O=C1C2C3CCCC3=C3CCCC3C2C(=O)N1c1ccccc1 (stereo not given),0%,?,-5%,25µM*,-8%,0
COc1ccccc1OCCNc1cc(N2CCCCC2)ccc1[N+](=O)[O-],2%,35,?,18µM*,-19%,nt
CCCCc1nc2ccccc2c(NC(=O)CNC(C)(C)C)c1CCC,0%,36,-7%,3%,10%,-3
CC(O)C#C[Si](C)(C)c1ccccc1 (stereo not given),1%,nt,nt,3%,-4%,nt
O=C(CC(=O)c1ccncc1)c1ccccc1,-4%[7.66 µM],nt,nt,3.5µM*,3.5µM*,nt
COC(=O)c1c(NC(=O)CN2CCC3(O)CCCCC3C2c2ccccc2OC)sc(C)c1C (stereo not given),2%,92,?,?,?,nt
O=C(CN(C1CCCCC1)S(=O)(=O)c1ccc(Cl)cc1)NCc1ccncc1,-4%,-100*,?,-9%,1%,4
COCCCNC(=O)Nc1ccc2c(c1)N(C)C(=O)CS2,18%,35,15%,17%,-11%,5
CC(C)(C)c1nc(NCCN2CCOCC2)c2nnn(Cc3ccccc3Cl)c2n1,-2%,-16,?,?,-19%,1
CCOC(=O)N1CCN(Cc2nc3c(c(=O)[nH]c(=O)n3C)n2Cc2ccccc2C)CC1,3%,26,4%,?,-3%,-1
N#Cc1cc2c(nc1SCC(N)=O)CCCCC2,-1%,23,8%,-14%,-14%,-8
O=C1CCCC(O)=C1N=Nc1c(Cl)cc(C(F)(F)F)cc1Cl,nt,nt,nt,-4%,nt,nt
Cc1nn(-c2ccccc2)c2c1N(CC(=O)N1CCN(c3cccc(Cl)c3)CC1)C(=O)CS2,nt,nt,-8%[46 µM],nt,nt,nt
COC(=O)C1=C(C)N(Cc2ccccc2)[C@]23O[C@](C(=O)OC)(C(=O)N2C1c1ccccc1)C1CCCC(=O)C13 (stereo not given in full),nt,nt,nt,14%[13.5 µM],nt,nt
CCOC(=O)CSc1nc2cc3c(cc2c(=O)n1Cc1ccc(C(=O)NCCc2ccc(OC)c(OC)c2)cc1)OCO3,nt,nt,2%[46 µM],nt,nt,nt
SMILES,Luc counter,PNC inhibitor,Lamin A splicing,ALDH1A1 inh,HPGD block,IMPase inh
COc1ccc(C2C=C(c3ccc(Cl)cc3)Nc3nc(-c4ccc(Cl)cc4)nn32)cc1 (stereo not given),nt,nt,nt,nt,nt,-9
COc1cc(OC)cc(C(=O)NCCc2csc(-c3cccc(C)c3)n2)c1,nt,nt,-12%[46 µM],nt,nt,nt
O=C(COC(=O)c1ccccn1)Nc1ncc(C(F)(F)F)cc1Cl,-1%,-14,17%,?,-15%,3
NC(=O)NC(=O)[C@H]1CCCC[C@@H]1C(=O)O,-1%[7.66 µM],nt,nt,4%[13.5 µM],-7%,nt
OC1(c2ccc(F)cc2)CCN(Cc2nnnn2Cc2cccs2)CC1,-3%,-20,4%,4.5µM*,-4%,5
CNS(=O)(=O)c1cn(CC(=O)Nc2cccc(OC)c2)cc1S(=O)(=O)NC,nt,nt,-7%[46 µM],nt,nt,nt
CCOc1ccc(Cc2onc3c2C(=O)CC(C)(C)C3)cc1OCC,3%,nt,21%[46 µM],8.9µM*,nt,nt
CCOc1ccccc1NC(=O)C(Cc1ccccc1)NS(=O)(=O)c1ccc(Br)s1 (stereo not given),nt,nt,nt,nt,nt,2
CCOC(=O)c1noc(C)c1C(=O)Nc1nc(C)cc(C)n1,1%,nt,nt,20µM*,nt,nt
Cc1ccc(C)c(CSc2nnc(-c3cccnc3)o2)c1,-3%,26,18%,?,25µM*,6
FC(F)(F)c1cc(CN2CCCC3(CCNCC3)C2)cc(C(F)(F)F)c1,-3%,nt,nt,-8%,-6%,nt
CCCN(CCC)S(=O)(=O)c1ccc2c(c1)CCCN2C(C)=O,-3%,-1,?,5µM*,-9%,9
COc1cccc(/C=C2\N=C(SC)SC2=O)c1OC,10%,-91*,8%,32µM*,25µM*,1
Cc1cccc(CNc2ncncc2-c2ccccc2C)c1,nt,nt,-13%,9%,nt,nt
CC(=O)Nc1ccc2c(c1)CCCN2C(=O)c1ccccc1,-2%,-3,5%,14µM*,0%,1
O=C(O)c1ccc(C(=O)Nc2cccc(NC(=O)C3CCCO3)c2)cc1 (stereo not given),-3%,19,6%,9%,22µM*,-1
CCOC(c1cc(OC)cc([N+](=O)[O-])c1OC)C(C)C(OC)[C@@H](C)/C=C/CC(=O)OC (stereo not given in full),nt,nt,nt,0%[13.5 µM],nt,nt
CCN(CC)CCCNC(=O)C1CCN(C(=O)c2cc3sccc3n2Cc2ccc(F)cc2)CC1,-4%,-5,5%,?,2%,0
NC1=NC(=O)CC(C(=O)NCCc2ccccc2)S1 (stereo not given),-5%,-3,14%,13µM*,6%,2
Cc1cc(C)c2c(=O)n(CC(=O)NCCCN3CCOCC3)sc2n1,7.9µM*,?,4%,?,?,-1
O=C(/C=C/c1ccccc1Cl)Nc1ccc(-c2nnc3n2CCCCC3)cc1,-2%,-6,-5%,-4%,4µM*,nt
